Test results from PubChem BioAssay (Tox21).
The source made the active and inactive calls. Unless noted, calls come from the whole dose curve; as a rule, active = well fitted curve in the direction sought with a large enough effect in the repeat runs; inconclusive = weak or mixed curves; inactive = no such curve, though single readings can be large; an effect the other way counts as inactive or inconclusive.

What was measured:
[1] = qHTS assay for small molecules that induce genotoxicity in human embryonic kidney cells expressing luciferase-tagged ATAD5 (AID 651632); note: nearly all actives have a fitted effect of over 15% in size
Outline: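 Concentration-response screen for ATAD5 upregulation in HEK293T luciferase reporter cells; 16 hr treatment at 37C, then luminescence after 30 min with Amplite at room temperature.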

[2] = qHTS assay for small molecule agonists of the p53 signaling pathway - cell viability (AID 651633; calls by dose curve; note: nearly all actives have a fitted effect of over 30% in size; note: potency is the fitted concentration of half-maximal effect)
Outline: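 p53RE-bla cells were treated with compound for 16 hours at 37 C. Cytotoxicity was then measured as CellTiter-Glo luminescence after 30 min at room temperature.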

[3] = qHTS assay for small molecule disruptors of the mitochondrial membrane potential - cell viability (AID 720634; calls by dose curve; note: nearly all actives have a fitted effect of over 20% in size; note: potency is the fitted concentration of half-maximal effect)
Outline: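 In this qHTS format, HepG2 cells plated overnight were pinned with compound, incubated 1 hr, and assayed for ATP luminescence with CellTiter-Glo after m-MPI dye addition.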

[4] = qHTS assay to test for compound auto fluorescence at 590 nm (red) in HepG2 cells (AID 720674)
Outline: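 Seeding: 2,000 HepG2 cells/well, MEM/10% FBS, overnight 37 C. Dosing: compound vs DMSO. Incubation: 1 hr, 37 C, 5% CO2. Read: fluorescence 540 ex/590 em, Rose Bengal sodium as red reference.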

[5] = qHTS assay to test for compound auto fluorescence at 460 nm (blue) in HEK293 cells (AID 720678)
Outline: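 HEK293 cells (2,000/well, medium with 10% dialyzed FBS) attached 4-5 hr, then exposed to compound overnight at 37C, 5% CO2. Blue fluorescence read at 405/460 nm, with triamterene as reference fluorophore.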

[6] = qHTS assay to test for compound auto fluorescence at 590 nm (red) in HEK293 cells (AID 720679)
Outline: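 HEK293 cells (2,000/well, 10% dialyzed FBS) attached 4-5 hr, then dosed with compound or DMSO and incubated overnight at 37C, 5% CO2. Red fluorescence read at 540/590 nm, Rose Bengal sodium as reference fluorophore.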

[7] = qHTS assay to test for compound auto fluorescence at 535 nm (green) in HEK293 cells (AID 720680)
[8] = qHTS assay to test for compound auto fluorescence at 460 nm (blue) in HEK293 cell free culture (AID 720681)
Outline: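 Compounds were added to cell-free DMEM with 10% FBS and fluorescence read directly. The blue channel used 405 nm excitation and 460 nm emission, with triamterene as the reference fluorophore.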

[9] = qHTS assay to test for compound auto fluorescence at 535 nm (green) in HEK293 cell free culture (AID 720682)
Outline: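 Steps: dispense DMEM/10% FBS into empty wells; pin in compound or DMSO; measure fluorescence at 485/535 nm. Values are fluorescein equivalents.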

[10] = qHTS assay to test for compound auto fluorescence at 590 nm (red) in HEK293 cell free culture (AID 720683)
Outline: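 Cell-free wells of DMEM with 10% FBS received compound, and intrinsic fluorescence was read at excitation/emission 540/590 nm. Values expressed as equivalence to Rose Bengal sodium.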

[11] = qHTS assay to test for compound auto fluorescence at 590 nm (red) in HepG2 cell free culture (AID 720684)
Outline: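 Rose Bengal sodium served as the reference for red signal. Test compounds were dispensed into serum-containing MEM (10% FBS) without cells, and plates were read at 540/590 nm.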

[12] = qHTS assay to test for compound auto fluorescence at 460 nm (blue) in HepG2 cell free culture (AID 720685)
Outline: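 Cell-free plates of MEM plus 10% FBS received 23 nL compound or DMSO vehicle; blue-channel (405/460 nm) intensity scored against triamterene as reference fluorophore.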

[13] = qHTS assay to test for compound auto fluorescence at 535 nm (green) in HepG2 cell free culture (AID 720686)
[14] = qHTS assay to test for compound auto fluorescence at 460 nm (blue) in HepG2 cells (AID 720687)
Outline: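 HepG2 cells in MEM with 10% FBS, attached overnight at 37 C, were exposed to compound or DMSO for 1 hr at 37 C, 5% CO2. Blue fluorescence was read at 405/460 nm, with triamterene as reference fluorophore.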

[15] = qHTS assay for small molecules that induce genotoxicity in human embryonic kidney cells expressing luciferase-tagged ATAD5 - cell viability (AID 651634; calls by dose curve; note: nearly all actives have a fitted effect of over 25% in size; note: potency is the fitted concentration of half-maximal effect)
Outline: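 15.5 hr compound or vehicle exposure of HEK293T cells expressing luciferase-tagged ATAD5 at 37C; live-cell protease activity is read by fluorescence after 30 min of CellTiter-Fluor.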

[16] = qHTS assay for small molecule disruptors of the mitochondrial membrane potential (AID 720635); note: potency is the fitted concentration of half-maximal effect
Outline: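 HepG2 cells exposed to compound 1 hr at 37C, then Mito-MPS dye 30 min. Ratio read of aggregate (540/590 nm) versus monomer (490/535 nm) fluorescence.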

[17] = qHTS assay to test for compound auto fluorescence at 535 nm (green) in HepG2 cells (AID 720675)
[18] = target: Glucocorticoid receptor (Homo sapiens) (UniProt P04150); experiment: qHTS assay to identify small molecule antagonists of the glucocorticoid receptor (GR) signaling pathway (AID 720692; active = well fitted inhibition curve with a large enough effect in the signal ratio in the repeat runs, not every such curve was filed as active; inconclusive = weak or mixed curves, or effect the other way; inactive = no such curve, though single readings can be large or run the other way; the % refers to the signal ratio)
Glucocorticoid receptor (Homo sapiens), sequence (P04150 whole entry, looked up): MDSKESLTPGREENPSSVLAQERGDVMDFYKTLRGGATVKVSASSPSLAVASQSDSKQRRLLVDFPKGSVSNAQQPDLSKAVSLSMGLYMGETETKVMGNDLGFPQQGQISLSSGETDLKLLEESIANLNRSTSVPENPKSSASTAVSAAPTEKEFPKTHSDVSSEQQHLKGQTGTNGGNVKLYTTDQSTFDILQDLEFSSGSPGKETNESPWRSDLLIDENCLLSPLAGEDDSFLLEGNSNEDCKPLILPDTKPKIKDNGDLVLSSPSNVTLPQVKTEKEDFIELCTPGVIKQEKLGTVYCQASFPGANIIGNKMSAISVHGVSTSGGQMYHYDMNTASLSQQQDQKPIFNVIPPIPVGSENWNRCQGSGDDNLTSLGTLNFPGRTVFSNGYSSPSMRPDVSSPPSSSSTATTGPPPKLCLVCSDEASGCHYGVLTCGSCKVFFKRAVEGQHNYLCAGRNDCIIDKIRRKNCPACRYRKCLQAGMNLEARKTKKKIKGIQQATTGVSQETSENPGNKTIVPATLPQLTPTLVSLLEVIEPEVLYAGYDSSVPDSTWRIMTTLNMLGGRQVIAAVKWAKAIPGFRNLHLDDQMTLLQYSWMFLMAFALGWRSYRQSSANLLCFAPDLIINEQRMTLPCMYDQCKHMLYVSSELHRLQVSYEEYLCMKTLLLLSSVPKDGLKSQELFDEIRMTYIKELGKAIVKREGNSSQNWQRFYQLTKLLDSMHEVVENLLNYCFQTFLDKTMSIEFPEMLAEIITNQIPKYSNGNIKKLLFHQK
Outline: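 Tox21 10K library screened in concentration-response for blockade of dexamethasone (5 nM final)-induced GRE-bla reporter activity in HeLa cells; 18 h treatment, fluorescence read.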

[19] = target: Glucocorticoid receptor (Homo sapiens) (UniProt P04150); experiment: qHTS assay to identify small molecule agonists of the glucocorticoid receptor (GR) signaling pathway (AID 720691; active = well fitted activation curve with a large enough effect in the signal ratio in the repeat runs, not every such curve was filed as active; inconclusive = weak or mixed curves, or effect the other way; inactive = no such curve, though single readings can be large or run the other way; the % refers to the signal ratio); settings: GR-bla HeLa, beta-lactamase reporter ratio, 18 h; activation: at 62.4 µM (top of the series) unless noted
Outline: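 Measures GR pathway activation through a GRE-beta-lactamase reporter stably integrated in HeLa cells, with 18 h compound treatment at 37 C and fluorescence detection using a FRET substrate.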
% is set by controls: 0 for no effect and ±100 for the full control effect.

O=C(O)c1ccc(-n2nc(-c3ccccc3O)nc2-c2ccccc2O)cc1
active: Potency [2] 13.3 µM
inactive: Potency [1] | Potency [3] | Potency [4] | outcome [5] | Potency [6] | outcome [7] | outcome [8] | outcome [9] | Potency [10] | Potency [11] | outcome [12] | Potency [13] | outcome [14]

CCCCCCCC#N
inactive: Potency [1] | Potency [2] | Potency [15] | Potency [16] | Potency [4] | Potency [17] | outcome [5] | Potency [6] | outcome [7] | outcome [8] | outcome [9] | Potency [10] | Potency [11] | Potency [13] | outcome [14] | Potency [18]

CCOC(=O)NCCOc1ccc(Oc2ccccc2)cc1
inactive: Potency [1] | Potency [2] | Potency [15] | Potency [4] | Potency [17] | outcome [5] | Potency [6] | outcome [7] | outcome [8] | outcome [9] | Potency [10] | Potency [11] | outcome [12] | outcome [14]

CCCCCCc1ccc(-c2ccc(C#N)cc2)cc1
inactive: Potency [1] | Potency [2] | Potency [15] | Potency [3] | Potency [4] | Potency [17] | outcome [5] | Potency [6] | outcome [8] | outcome [9] | Potency [10] | Potency [11] | Potency [13] | outcome [14]

O=C1C(O)=C(O)C(=O)C(O)=C1O
inactive: Potency [1] | Potency [2] | Potency [15] | Potency [3] | outcome [5] | Potency [6] | outcome [7] | outcome [8] | outcome [9] | Potency [10] | Potency [11] | outcome [12] | Potency [13] | outcome [14] | Potency [19] | Potency [18]

Cc1c(N)cccc1[N+](=O)[O-]
inactive: Potency [1] | Potency [2] | Potency [3] | Potency [16] | Potency [4] | Potency [17] | Potency [6] | outcome [8] | outcome [9] | Potency [10] | Potency [11] | outcome [12] | Potency [13] | outcome [14] | Potency [19] | Potency [18]

CCCCCCCCCCCCN1CCCCCC1=O
inactive: Potency [1] | Potency [4] | Potency [17] | outcome [5] | Potency [6] | outcome [7] | outcome [8] | outcome [9] | Potency [10] | Potency [11] | outcome [12] | outcome [14]
active: Potency [2] 15.4 µM | Potency [15] 61.1 µM

CN(C)CCCN1c2ccccc2Sc2ccccc21
inactive: Potency [1] | Potency [2] | Potency [15] | Potency [3] | fluorescence, % of fluorescein control [17] -0.18% [at 18.6 µM] | fluorescence, % of triamterene [5] 0.0346% [at 18.6 µM] | fluorescence, % of fluorescent control [6] -0.0069% [at 18.6 µM] | fluorescence, % of fluorescein [7] -0.0365% [at 18.6 µM] | fluorescence, % of fluorescent control [8] -0.0313% [at 18.6 µM] | activity change [9] -0.0157% [at 18.6 µM] | fluorescence, % of fluorescent control [10] 0.0444% [at 18.6 µM] | fluorescence, % of Rose Bengal [11] -0.194% [at 18.6 µM] | fluorescence, % of fluorescent control [12] 0.0019% [at 18.6 µM] | fluorescence, % of fluorescein control [13] 0.134% [at 18.6 µM] | fluorescence, % of fluorescent control [14] -0.0716% [at 18.6 µM]

Brc1c2ccccc2cc2ccccc12
inactive: Potency [1] | Potency [2] | Potency [15] | Potency [4] | Potency [17] | Potency [6] | outcome [7] | outcome [8] | outcome [9] | Potency [10] | Potency [11] | outcome [12] | Potency [13] | outcome [14] | Potency [18]
active: Potency [3] 55 µM | activation [19] 9.34% [inconclusive] [at 79.2 µM]

CCC(C)(C)CC
inactive: Potency [1] | Potency [2] | Potency [15] | Potency [3] | Potency [4] | Potency [17] | outcome [5] | Potency [6] | outcome [8] | outcome [9] | Potency [10] | Potency [11] | outcome [12] | Potency [13] | outcome [14] | Potency [19] | Potency [18]

Clc1ccc2c(c1)CCc1cccnc1C2=C1CCNCC1
inactive: Potency [1] | Potency [2] | Potency [3] | Potency [4] | Potency [17] | outcome [5] | Potency [6] | outcome [7] | outcome [8] | outcome [9] | Potency [10] | Potency [11] | outcome [12] | Potency [13] | outcome [14] | Potency [19]

CCOc1ccc(N=Nc2ccc(/C=C/c3ccc(N=Nc4ccc(OCC)cc4)cc3S(=O)(=O)O)c(S(=O)(=O)O)c2)cc1
inactive: Potency [1] | Potency [2] | Potency [4] | Potency [17] | outcome [5] | Potency [6] | outcome [7] | Potency [10] | Potency [11] | outcome [12] | Potency [13] | outcome [14] | Potency [19] | Potency [18]
active: Potency [15] 42.6 µM

Cc1nn(C)c(Oc2ccccc2)c1/C=N/OCc1ccc(C(=O)OC(C)(C)C)cc1
inactive: Potency [1] | Potency [2] | Potency [15] | Potency [4] | Potency [17] | outcome [5] | Potency [6] | outcome [7] | outcome [8] | outcome [9] | Potency [10] | Potency [11] | outcome [12] | Potency [13] | outcome [14] | Potency [19]
active: Potency [16] 17.2 µM

CC(C)Nc1ccc(NC(C)C)c2c1C(=O)c1ccccc1C2=O
active: Potency [16] 11.3 µM
inactive: Potency [1] | Potency [2] | Potency [4] | Potency [17] | outcome [5] | Potency [6] | outcome [7] | outcome [8] | outcome [9] | Potency [10] | Potency [11] | outcome [12] | Potency [13] | outcome [14] | Potency [19] | Potency [18]

CC[N+](C)(CC)CCOC(=O)C(O)(c1ccccc1)C1CCCCC1 (stereo not drawn)
inactive: Potency [1] | Potency [2] | Potency [15] | Potency [3] | outcome [5] | Potency [6] | outcome [7] | outcome [8] | outcome [9] | Potency [10] | Potency [11] | outcome [12] | Potency [13] | outcome [14] | Potency [18]
